# Source: publication PMC11006913
# Changes are numbered by the printed parent chain.
# Tests used:
# Test in all cases: PBM; 200 nM protein, PBS
# Conditions in all cases: dsDNA, one strand shown
# PAX4 [1] = molecular target: T1, PAX4 (Homo sapiens, UniProt O43316 9-242, R200K)
# T1 sequence: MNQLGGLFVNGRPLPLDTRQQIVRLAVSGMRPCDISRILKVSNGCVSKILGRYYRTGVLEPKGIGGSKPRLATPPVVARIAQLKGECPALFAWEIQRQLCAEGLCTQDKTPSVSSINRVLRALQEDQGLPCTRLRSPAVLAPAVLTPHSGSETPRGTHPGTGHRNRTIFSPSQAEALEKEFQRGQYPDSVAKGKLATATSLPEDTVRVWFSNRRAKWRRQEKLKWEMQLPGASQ
# PAX4 [2] = molecular target: T2, PAX4 (Homo sapiens, UniProt O43316 9-242)
# T2 sequence: T1 sequence with K192R
# PAX4 [3] = molecular target: T3, PAX4 (Homo sapiens, UniProt O43316 9-242, R200Q)
# T3 sequence: T1 sequence with K192Q
# PAX4 [4] = molecular target: T4, PAX4 (Homo sapiens, UniProt O43316 9-242, F177V)
# T4 sequence: T1 sequence with F169V, K192R
# PAX4 [5] = molecular target: T5, PAX4 (Homo sapiens, UniProt O43316 9-242, F177Y)
# T5 sequence: T1 sequence with F169Y, K192R
# PROP1 [6] = molecular target: PROP1 (Homo sapiens, UniProt O75360 56-141)
# Sequence of PROP1 (Homo sapiens, UniProt O75360 56-141) (O75360 56-141): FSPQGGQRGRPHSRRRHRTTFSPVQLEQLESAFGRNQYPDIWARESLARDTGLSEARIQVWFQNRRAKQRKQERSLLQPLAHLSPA
# PROP1 [7] = molecular target: PROP1 (Homo sapiens, UniProt O75360 56-141, R99H)
# Sequence of PROP1 (Homo sapiens, UniProt O75360 56-141, R99H) (O75360 56-141 R99H): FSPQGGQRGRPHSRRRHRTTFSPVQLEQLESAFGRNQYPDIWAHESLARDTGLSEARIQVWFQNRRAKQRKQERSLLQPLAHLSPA
# PROP1 [8] = molecular target: PROP1 (Homo sapiens, UniProt O75360 56-141, F88S)
# Sequence of PROP1 (Homo sapiens, UniProt O75360 56-141, F88S) (O75360 56-141 F88S): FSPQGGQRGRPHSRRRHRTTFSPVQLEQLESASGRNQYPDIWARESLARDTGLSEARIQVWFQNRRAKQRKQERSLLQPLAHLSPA
# PAX4 [9] = molecular target: T6, PAX4 (Homo sapiens, UniProt O43316 9-242, R227W)
# T6 sequence: T1 sequence with K192R, R219W
# PITX2 = PITX2 (Homo sapiens, UniProt Q99697 72-157)
# HOXA2 [10] = molecular target: HOXA2 (Homo sapiens, UniProt O43364 129-215, R185T)
# Sequence of HOXA2 (Homo sapiens, UniProt O43364 129-215, R185T) (O43364 129-215 R185T): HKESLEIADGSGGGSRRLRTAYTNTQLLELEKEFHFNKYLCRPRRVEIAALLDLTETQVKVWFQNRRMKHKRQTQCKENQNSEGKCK
# HOXA2 [11] = molecular target: HOXA2 (Homo sapiens, UniProt O43364 129-215, R185K)
# Sequence of HOXA2 (Homo sapiens, UniProt O43364 129-215, R185K) (O43364 129-215 R185K): as the sequence (O43364 129-215 R185T) above, with T57K counted along it
# HOXA2 [12] = molecular target: HOXA2 (Homo sapiens, UniProt O43364 129-215, Y150S)
# Sequence of HOXA2 (Homo sapiens, UniProt O43364 129-215, Y150S) (O43364 129-215 Y150S): as the sequence (O43364 129-215 R185T) above, with Y22S, T57R counted along it
# HOXA2 [13] = molecular target: HOXA2 (Homo sapiens, UniProt O43364 129-215)
# Sequence of HOXA2 (Homo sapiens, UniProt O43364 129-215) (O43364 129-215): as the sequence (O43364 129-215 R185T) above, with T57R counted along it
# HOXD13 [14] = molecular target: HOXD13 (Homo sapiens, UniProt P35453 263-343, T313R)
# Sequence of HOXD13 (Homo sapiens, UniProt P35453 263-343, T313R) (P35453 263-343 T313R): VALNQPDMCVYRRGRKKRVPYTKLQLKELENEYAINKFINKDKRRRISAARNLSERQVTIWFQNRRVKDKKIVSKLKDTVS
# HOXD13 [15] = molecular target: HOXD13 (Homo sapiens, UniProt P35453 263-343)
# Sequence of HOXD13 (Homo sapiens, UniProt P35453 263-343) (P35453 263-343): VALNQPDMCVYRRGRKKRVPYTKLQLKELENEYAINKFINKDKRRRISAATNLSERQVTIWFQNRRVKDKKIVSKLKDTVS
# HOXD13 [16] = molecular target: HOXD13 (Homo sapiens, UniProt P35453 263-343, T313A)
# Sequence of HOXD13 (Homo sapiens, UniProt P35453 263-343, T313A) (P35453 263-343 T313A): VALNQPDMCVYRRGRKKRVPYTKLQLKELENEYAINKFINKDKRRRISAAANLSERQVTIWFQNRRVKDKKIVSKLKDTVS
sequence,measurement,setting,value
CACCGGCC,binding signal,PAX4 [1],"9.22 upbm affinity estimate (log intensity, higher = more binding, comparable within an allelic series)"
same,binding signal,PAX4 [2],"9.3 upbm affinity estimate (log intensity, higher = more binding, comparable within an allelic series)"
same,binding signal,PAX4 [3],"9.31 upbm affinity estimate (log intensity, higher = more binding, comparable within an allelic series)"
same,binding signal,PAX4 [4],"9.16 upbm affinity estimate (log intensity, higher = more binding, comparable within an allelic series)"
same,binding signal,PAX4 [5],"9.17 upbm affinity estimate (log intensity, higher = more binding, comparable within an allelic series)"
same,binding signal,PROP1 [6],"6.75 upbm affinity estimate (log intensity, higher = more binding, comparable within an allelic series)"
same,binding signal,PROP1 [7],"6.63 upbm affinity estimate (log intensity, higher = more binding, comparable within an allelic series)"
same,binding signal,PROP1 [8],"6.3 upbm affinity estimate (log intensity, higher = more binding, comparable within an allelic series)"
same,binding signal,PAX4 [9],"9.27 upbm affinity estimate (log intensity, higher = more binding, comparable within an allelic series)"
ATTTAAAA,binding signal,PAX4 [1],"10.7 upbm affinity estimate (log intensity, higher = more binding, comparable within an allelic series)"
same,binding signal,PAX4 [2],"11 upbm affinity estimate (log intensity, higher = more binding, comparable within an allelic series)"
same,binding signal,PAX4 [3],"10.8 upbm affinity estimate (log intensity, higher = more binding, comparable within an allelic series)"
same,binding signal,PAX4 [4],"10.3 upbm affinity estimate (log intensity, higher = more binding, comparable within an allelic series)"
GCGCCACC,binding signal,PAX4 [1],"9.38 upbm affinity estimate (log intensity, higher = more binding, comparable within an allelic series)"
same,binding signal,PAX4 [2],"9.4 upbm affinity estimate (log intensity, higher = more binding, comparable within an allelic series)"
same,binding signal,PAX4 [3],"9.4 upbm affinity estimate (log intensity, higher = more binding, comparable within an allelic series)"
same,binding signal,PITX2,"7.93 upbm affinity estimate (log intensity, higher = more binding, comparable within an allelic series)"
same,binding signal,PAX4 [4],"9.23 upbm affinity estimate (log intensity, higher = more binding, comparable within an allelic series)"
same,binding signal,PAX4 [5],"9.26 upbm affinity estimate (log intensity, higher = more binding, comparable within an allelic series)"
same,binding signal,PAX4 [9],"9.32 upbm affinity estimate (log intensity, higher = more binding, comparable within an allelic series)"
GAGCAGGC,binding signal,PAX4 [1],"9.17 upbm affinity estimate (log intensity, higher = more binding, comparable within an allelic series)"
same,binding signal,PAX4 [2],"9.18 upbm affinity estimate (log intensity, higher = more binding, comparable within an allelic series)"
same,binding signal,HOXA2 [10],"7.17 upbm affinity estimate (log intensity, higher = more binding, comparable within an allelic series)"
same,binding signal,PAX4 [3],"9.24 upbm affinity estimate (log intensity, higher = more binding, comparable within an allelic series)"
same,binding signal,HOXA2 [11],"10.1 upbm affinity estimate (log intensity, higher = more binding, comparable within an allelic series)"
same,binding signal,PAX4 [4],"9.28 upbm affinity estimate (log intensity, higher = more binding, comparable within an allelic series)"
same,binding signal,PAX4 [5],"9.26 upbm affinity estimate (log intensity, higher = more binding, comparable within an allelic series)"
same,binding signal,PAX4 [9],"9.32 upbm affinity estimate (log intensity, higher = more binding, comparable within an allelic series)"
same,binding signal,HOXA2 [12],"10.5 upbm affinity estimate (log intensity, higher = more binding, comparable within an allelic series)"
same,binding signal,HOXA2 [13],"7.04 upbm affinity estimate (log intensity, higher = more binding, comparable within an allelic series)"
CCTCCCCC,binding signal,PAX4 [1],"9.47 upbm affinity estimate (log intensity, higher = more binding, comparable within an allelic series)"
same,binding signal,PAX4 [2],"9.49 upbm affinity estimate (log intensity, higher = more binding, comparable within an allelic series)"
same,binding signal,HOXD13 [14],"9.14 upbm affinity estimate (log intensity, higher = more binding, comparable within an allelic series)"
same,binding signal,PAX4 [3],"9.57 upbm affinity estimate (log intensity, higher = more binding, comparable within an allelic series)"
same,binding signal,HOXD13 [15],"9.51 upbm affinity estimate (log intensity, higher = more binding, comparable within an allelic series)"
same,binding signal,PAX4 [4],"9.21 upbm affinity estimate (log intensity, higher = more binding, comparable within an allelic series)"
same,binding signal,PAX4 [5],"9.2 upbm affinity estimate (log intensity, higher = more binding, comparable within an allelic series)"
same,binding signal,HOXD13 [16],"9.46 upbm affinity estimate (log intensity, higher = more binding, comparable within an allelic series)"
same,binding signal,PAX4 [9],"9.23 upbm affinity estimate (log intensity, higher = more binding, comparable within an allelic series)"
